An excerpt weighted towards active compounds, which were near 7.6% of everything screened.
MCF10A rerep – A quantitative high throughput screen for small molecules that induce DNA re-replication in MCF 10a normal breast cells; MCF 10A DNA re-replication, Hoechst nuclear intensity, 48 h; Potency, µM (highest dose often 46.1 µM), inactives show top-dose activity, positive = re-replication, actives largely listed as activators; hit rate 2.9% among 350,000; note: potency is the fitted concentration of half-maximal effect; % of control where 0% means no effect; nearly all actives have a fitted effect of over 50% in size
KCNH2 3.1 block – qHTS for Inhibitors of KCHN2 3.1: Mutant qHTS. Potassium voltage-gated channel subfamily H member 2, brain isoform KCNH2 3.1 (human). U2OS KCNH2 3.1, thallium flux FluxOr; active compounds read low. activity change, % (tested at about 1.8 µM). hit rate 0.95% among 340,000. AID 720553, 2013;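 active = maximum activity change below -70%; inconclusive = maximum activity change from -70% to -50%; inactive = maximum activity change above -50%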;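 note: thallium influx rate constant from kinetic fluorescence after stimulation buffer; % is set by controls: 0 for no effect and ±100 for the full control effect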
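U2OS cells transduced with KCNH2 3.1 mutant virus (1.77 x 10^8 /mL, 4 h), plated overnight at 37 C, loaded 45 min with FluxOr dye plus Red40 quencher. Thallium flux rate constant from kinetic reads after stimulation buffer, normalised to controls.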
hERG WT inh – qHTS for Inhibitors of KCHN2 3.1: Wildtype qHTS | hit rate 0.37% among 340,000 | U2OS, BacMam KCNH2, thallium flux FluxOr; active compounds read low | AID 720551, 2013 | activity change, % at 1.84 µM | Voltage-gated inwardly rectifying potassium channel KCNH2 (Homo sapiens), Q12809;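 active = maximum activity change below -70%; inconclusive = maximum activity change between -70% and -50%; inactive = maximum activity change above -50%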; note: % is set by controls: 0 for no effect and ±100 for the full control effect
Target sequence (Q12809 whole entry, looked up): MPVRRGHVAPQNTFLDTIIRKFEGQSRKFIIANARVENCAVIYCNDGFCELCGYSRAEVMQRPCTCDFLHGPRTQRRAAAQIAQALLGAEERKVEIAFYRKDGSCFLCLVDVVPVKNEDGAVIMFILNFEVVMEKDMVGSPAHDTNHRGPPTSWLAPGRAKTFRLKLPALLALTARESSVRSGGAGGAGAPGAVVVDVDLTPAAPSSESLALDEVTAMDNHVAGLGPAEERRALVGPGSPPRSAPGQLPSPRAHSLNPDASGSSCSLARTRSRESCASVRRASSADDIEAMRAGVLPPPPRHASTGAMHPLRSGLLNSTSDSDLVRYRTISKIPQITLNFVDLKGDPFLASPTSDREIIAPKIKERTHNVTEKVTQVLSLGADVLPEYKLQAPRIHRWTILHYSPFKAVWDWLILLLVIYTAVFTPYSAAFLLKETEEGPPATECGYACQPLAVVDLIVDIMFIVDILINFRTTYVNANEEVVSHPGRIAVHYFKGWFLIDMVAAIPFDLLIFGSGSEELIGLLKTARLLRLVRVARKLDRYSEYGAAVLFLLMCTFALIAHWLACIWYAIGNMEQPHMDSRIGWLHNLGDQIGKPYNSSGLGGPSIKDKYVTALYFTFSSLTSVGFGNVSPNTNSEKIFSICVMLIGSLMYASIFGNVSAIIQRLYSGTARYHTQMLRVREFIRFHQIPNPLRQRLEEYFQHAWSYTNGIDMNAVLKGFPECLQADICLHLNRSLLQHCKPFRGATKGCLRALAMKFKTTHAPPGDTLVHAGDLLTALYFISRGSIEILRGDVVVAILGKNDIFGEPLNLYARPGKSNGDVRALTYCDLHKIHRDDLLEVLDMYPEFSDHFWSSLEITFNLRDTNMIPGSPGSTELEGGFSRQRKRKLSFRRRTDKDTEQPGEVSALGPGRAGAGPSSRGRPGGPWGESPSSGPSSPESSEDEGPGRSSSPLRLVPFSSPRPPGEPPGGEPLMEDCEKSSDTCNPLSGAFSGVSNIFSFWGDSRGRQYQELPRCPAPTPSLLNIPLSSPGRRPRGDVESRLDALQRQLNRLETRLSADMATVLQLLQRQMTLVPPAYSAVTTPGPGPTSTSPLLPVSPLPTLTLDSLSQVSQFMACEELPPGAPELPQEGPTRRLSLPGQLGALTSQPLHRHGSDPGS
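U2OS cells were transduced with wild-type KCNH2 virus (2.03 x 10^8 / mL) for 4 h at room temperature, then cultured overnight at 37 C. Thallium flux was read with FluxOr dye. Rate constants were normalized to DMSO controls.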
KB-3-1 tox – qHTS assay for MDR1-selective chemotherapeutics: Primary screen using the parental adenocarcinoma cell KB-3-1. Potency, µM (top dose mostly 46.1 µM), actives largely listed as cytotoxic. KB-3-1 viability, CellTiter-Glo ATP luminescence, 72 h. hit rate 1.4% among 400,000; note: potency is the fitted concentration of half-maximal effect; % is set by controls: 0 for no effect and ±100 for the full control effect; nearly all actives have a fitted effect of over 60% in size
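Using CellTiter-Glo luminescence, growth of non-resistant KB-3-1 adenocarcinoma cells is assessed 72 h after pin-tool compound addition at 37 °C. Normalized responses across the concentration series yield fitted curves.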
SW480 rereplic – A quantitative high throughput screen for small molecules that induce DNA re-replication in SW480 colon adenocarcinoma cells; hit rate 1.8% among 340,000; SW480 DNA re-replication, Hoechst DNA content imaging, 48 h; Potency, µM (doses to about 46.1 µM), inactives show at the highest dose re-replication activation, hits mostly activators; note: potency is the fitted concentration of half-maximal effect; % of control where 0% means no effect; nearly all actives have a fitted effect of over 55% in size
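Hoechst fluorescence of nuclei (405 nm excitation, 500-530 nm emission) measured by plate-scanning imager after 48 hr compound exposure at 37 C; re-replication scored as increased number of nuclei with elevated intensity.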
KB-V1 cytotox – qHTS assay for MDR1-selective chemotherapeutics: Primary screen using the drug-selected MDR subline cells KB-V1; KB-V1 MDR cells viability, CellTiter-Glo, 72 h; Potency, µM (series often up to 46.1 µM), actives largely listed as cytotoxic; hit rate 3.4% among 400,000; AID 1347076, 2019; note: potency is the fitted concentration of half-maximal effect; % is set by controls: 0 for no effect and ±100 for the full control effect; nearly all actives have a fitted effect of over 60% in size
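KB-V1, DMEM (no phenol red) + 10% FBS; cpd pin-transferred, titration series; 72 h, 37 degrees C; CellTiter-Glo, luminescence. Data normalized, curve-fit.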
Active calls of the source: *; i = inactive; ? = inconclusive; . = not tested or not shown; [ ] = another dose, or the depositor's remark. Unless noted, calls come from the whole dose curve; as a rule, active = well fitted curve in the direction sought with a large enough effect; inconclusive = small, poorly fitted or top-dose-only effect, or another doubt; inactive = no such curve, though single readings can be large; an effect the other way counts as inactive or inconclusive.

SMILES | MCF10A rerep | KCNH2 3.1 block | hERG WT inh | KB-3-1 tox | SW480 rereplic | KB-V1 cytotox
O=S(=O)(c1ccc(Cl)cc1)N1CCC(O)(CN2CCN(Cc3ccccc3)CC2)CC1 | 20µM* | -73* | -19 | i | 0% | i
COC(=O)Cn1c(=NC(=O)c2cc(-c3cccs3)nc3ccccc23)sc2cc(S(N)(=O)=O)ccc21 | 7.3µM* | -16 | -7 | i | ? | ?
COc1ccc(-c2cn(-c3ccccc3)c(=S)[nH]2)cc1OC | 2% | -25 | 6 | 3.3µM* | -5% | i
COCc1cc(=O)n2[nH]cc(-c3ccccc3)c2n1 | ? | 3 | -5 | ? | 1% | ?
CC(C)(C)n1ncc2c(=O)n(Cc3ccc(Cl)cc3Cl)cnc21 | 45% | -11 | -5 | ? | -1% | ?
CSc1ccccc1C(=O)OCC(=O)Nc1c(C)n(C)n(-c2ccccc2)c1=O | . | 7 | 4 | i | . | i
CCOc1ccc(OCC)c(NC(=O)CSc2nc3c(c(=O)n(C)c(=O)n3C)n2CC)c1 | -11% | 3 | -17 | i | -5% | ?
COC(=O)c1c[nH]n2c(=O)c(Cc3ccc(F)cc3Cl)c(C)nc12 | 3% | -10 | 2 | i | -8% | 16µM*
CCOc1ccccc1OCC(=O)Nc1ccc(S(=O)(=O)Nc2nc(C)cc(C)n2)cc1 | 16% | 2 | 7 | i | -6% | 18µM*
CCCN(C)CCCOc1cc2nc(N3CCCN(C)CC3)nc(NC3CCN(C)CC3)c2cc1OC | . | . | . | ? | . | i
Cc1nn(C)cc1C(C)Nc1nc2nonc2nc1N1CCCCC1 (stereo not drawn) | 3% | 0 | -8 | i | -5%[1.84 µM] | ?
Cc1ccc2[nH]c3c(c2c1)CCCC3C(N)=O (stereo not drawn) | 18% | 0 | 0 | i | 13% | i
COc1ccc(-c2csc(N(CC3CCCO3)C(=O)c3ccc(C)cc3)n2)cc1 (stereo not drawn) | -1% | 6 | 2 | ? | -2% | 3.7µM*
CCC1C/C(=C\c2cccnc2)C(=O)/C(=C/c2cccnc2)C1 (stereo not drawn) | ? | 0 | 2 | 3.7µM* | . | ?
CN(Cc1ccccc1NCC(=O)Nc1ccccc1C#N)C1CCCCC1 | -21% | 1 | 1 | i | 3%[1.84 µM] | i
COc1ccc(-c2noc(CN(C(C)C)S(=O)(=O)c3ccc(Br)cc3)n2)cc1 | . | . | . | i | . | i
O=C(Nc1ccc(C(=O)N2CCCCC2)cc1)c1ccc([N+](=O)[O-])cc1 | 0% | 11 | 10 | i | 2% | ?
Cc1cccc(C(=O)Nc2nnc(S(=O)(=O)N(C)Cc3ccc(Cl)cc3)s2)c1 | . | . | . | i | . | i
Oc1ccc(Cl)cc1C1=NNC(c2cc(Br)cc3c2OCOC3)C1 (stereo not drawn) | 11% | 6 | -3 | ? | 116% | i
O=C(NCc1ccccc1)c1nnc(Cc2cccc(F)c2)o1 | . | . | . | i | . | i
CCNc1nc(C23CC4CC(CC(C4)C2)C3)cs1 | 23µM* | -12 | 2 | i | ? | i
Cc1ccc(C(=O)N(Cc2cccs2)C2CCS(=O)(=O)C2)cc1 (stereo not drawn) | 4% | 33 | -1 | i | -4% | i
COc1ccc(/C=N/Nc2nc(Nc3ccccc3)nc(N3CCCC3)n2)cc1 | 9% | -13 | 1 | i | 5% | i
O=C(c1ccc2c(c1)OCCO2)C1CCN(C(=O)Nc2ccc(F)cc2)CC1 | 4% | -18 | 6 | i | 13% | 23µM*
COc1ccc(-c2n[nH]c(C)c2-c2cnn(-c3ccccc3)c2)c(O)c1C | ? | -15 | 5 | ? | 15µM* | ?
SMILES | MCF10A rerep | KCNH2 3.1 block | hERG WT inh | KB-3-1 tox | SW480 rereplic | KB-V1 cytotox
COc1ccccc1-n1c(SCC(=O)c2ccc(O)cc2O)nc2cc([N+](=O)[O-])ccc21 | ? | 0 | 5 | i | -6% | 16µM*
COC(=O)c1c(NC(=O)CN2C(=O)NC3(CCc4ccccc4C3)C2=O)sc2c1CCCCC2 (stereo not drawn) | 1% | 23 | -5 | i | 2% | ?
Clc1ccc(-c2nc3ccncc3[nH]2)cc1 | 2% | -4 | -12 | ? | -13% | 18µM*
COc1ccc(CCN(C(=O)C(F)(F)F)C(C(=O)NC2CCCC2)c2cccs2)cc1OC (stereo not drawn) | -7% | 1 | 3 | i | 19% | 9.2µM*
CC(C)(C)C(=O)N1CCN(c2ncnc3scc(-c4ccccc4)c23)CC1 | 8% | 0 | 10 | ? | 24% | 15µM*
COC(=O)[C@]12CCCCC=C1N(Cc1ccc(Cl)cc1Cl)C(=O)[C@H](CC(=O)NCc1cccc(C(F)(F)F)c1)C2 | . | . | . | i | . | i
COc1cc(C)c(/C=C(\C#N)C(=O)Nc2cccc(C)c2)cc1C(C)C | 21µM* | -4 | -1 | i | -2% | i
CCCN1C(=O)c2cccc3c(N4CCCCC4)ccc(c23)C1=O | 3.7µM* | -5 | -9 | i | . | ?
Cc1cccc(N2CCN(C(=O)CCN3C(=S)NC(C)(C)CC3C)CC2)c1C (stereo not drawn) | 14% | 4 | -31 | i | -6% | 4.1µM*
CCOc1ccc(-c2cn3ccccc3n2)cc1[N+](=O)[O-] | 21µM* | -3 | -2 | i | ? | ?
CCOC(=O)N1CCN(C(=O)CN(c2cc(C)ccc2OC)S(=O)(=O)c2ccc(C)cc2)CC1 | . | . | . | i | . | i
Cc1cccc(Nc2nnc(SCC(O)=C(C#N)c3nc4ccccc4[nH]3)s2)c1 | 15µM* | 0 | -3 | i | 25% | i
NNC(=O)c1ccc([N+](=O)[O-])c(CS(=O)(=O)c2ccc(Cl)cc2)c1 | ? | -99* | 1 | i | 6% | i
Cc1c(O)ccc2c3c(c(=O)oc12)CCCC3 | ? | -17 | -18 | ? | -2% | 16µM*
Cn1cc(-c2coc3c(C(=O)Nc4ccccc4)cccc23)cn1 | . | . | . | i | . | 10µM*
CC(=O)N1Cc2cc(C(=O)NCC(F)(F)F)nc(-c3cccc(-c4cccnc4)c3)c2[C@@H]1CCO | . | . | . | 4.1µM* | . | i

From PubChem
